Reference: ChEMBL document CHEMBL3988442, “University of Dundee, Small-Polar-MMV Screening Library” (2021)
For some assays here: Measured potencies and affinities stand elsewhere.

Legend:
[1] = biological target: Protein translocase subunit SecA (Escherichia coli (strain K12)) (UniProt P10408); test: Assay to Identify E. coli SecA ATPase Inhibitors; assay type: functional; design: scale not given: direction of the effect not stated beside the values; details: 30 µM
[2] = biological target: T1, Ubiquitin-activating enzyme e1, putative (Leishmania donovani (strain BPK282A1)) (UniProt E9BSI1); test: Leishmania donovani Ubiquitin Activating Enzyme (LdE1); assay type: functional; design: scale not given: direction of the effect not stated beside the values; details: 30 µM
T1 sequence (whole entry): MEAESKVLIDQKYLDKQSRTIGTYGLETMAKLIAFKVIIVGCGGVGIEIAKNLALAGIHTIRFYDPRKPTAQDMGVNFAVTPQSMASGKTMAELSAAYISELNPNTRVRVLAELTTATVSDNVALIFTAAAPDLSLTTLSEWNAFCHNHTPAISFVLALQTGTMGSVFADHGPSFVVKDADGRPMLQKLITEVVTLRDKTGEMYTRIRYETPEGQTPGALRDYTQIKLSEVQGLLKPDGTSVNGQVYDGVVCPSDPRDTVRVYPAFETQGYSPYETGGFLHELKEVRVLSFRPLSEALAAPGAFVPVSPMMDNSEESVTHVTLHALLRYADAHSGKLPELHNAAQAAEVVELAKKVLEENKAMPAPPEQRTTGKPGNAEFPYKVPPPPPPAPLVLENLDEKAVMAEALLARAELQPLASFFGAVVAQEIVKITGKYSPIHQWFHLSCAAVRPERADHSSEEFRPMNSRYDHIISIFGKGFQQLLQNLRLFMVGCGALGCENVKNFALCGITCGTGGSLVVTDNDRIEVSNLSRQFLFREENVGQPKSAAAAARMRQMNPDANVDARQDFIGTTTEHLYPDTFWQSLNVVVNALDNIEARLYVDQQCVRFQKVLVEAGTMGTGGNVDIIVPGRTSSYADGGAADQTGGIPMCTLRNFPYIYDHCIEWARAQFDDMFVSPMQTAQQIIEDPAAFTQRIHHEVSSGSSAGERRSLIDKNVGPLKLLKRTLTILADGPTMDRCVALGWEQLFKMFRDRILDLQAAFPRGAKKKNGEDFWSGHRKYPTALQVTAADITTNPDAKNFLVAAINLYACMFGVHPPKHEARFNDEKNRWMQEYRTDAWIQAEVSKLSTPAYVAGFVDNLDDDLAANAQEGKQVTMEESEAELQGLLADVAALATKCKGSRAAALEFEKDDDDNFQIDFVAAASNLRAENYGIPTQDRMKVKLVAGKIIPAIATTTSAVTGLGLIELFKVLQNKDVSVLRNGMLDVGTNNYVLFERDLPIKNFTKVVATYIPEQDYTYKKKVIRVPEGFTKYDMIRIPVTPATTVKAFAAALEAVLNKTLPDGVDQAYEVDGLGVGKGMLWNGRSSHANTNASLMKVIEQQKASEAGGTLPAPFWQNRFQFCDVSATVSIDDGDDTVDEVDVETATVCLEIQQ

[3] = biological target: AMP-activated protein kinase, AMPK (Homo sapiens) (UniProt P54646+O43741+P54619+Q9UGJ0+Q9Y478+Q13131+Q9UGI9); test: AMP-dependent Kinase enzyme assay. An in vitro enzyme assay that detects ADP turnover that is directly proportional to AMPK activity. This uses naive AMPK that is activated during the assay with MK-8722; assay type: functional; design: scale not given: direction of the effect not stated beside the values; details: 30 µM
[4] = biological target: Sialic acid-binding Ig-like lectin 9 (Homo sapiens) (UniProt Q9Y336); test: Hs-Siglec9 ALPHAscreen SOP 20170721; design: scale not given: direction of the effect not stated beside the values; details: 10 µM
Chain of Sialic acid-binding Ig-like lectin 9 (Homo sapiens) (Q9Y336 whole entry): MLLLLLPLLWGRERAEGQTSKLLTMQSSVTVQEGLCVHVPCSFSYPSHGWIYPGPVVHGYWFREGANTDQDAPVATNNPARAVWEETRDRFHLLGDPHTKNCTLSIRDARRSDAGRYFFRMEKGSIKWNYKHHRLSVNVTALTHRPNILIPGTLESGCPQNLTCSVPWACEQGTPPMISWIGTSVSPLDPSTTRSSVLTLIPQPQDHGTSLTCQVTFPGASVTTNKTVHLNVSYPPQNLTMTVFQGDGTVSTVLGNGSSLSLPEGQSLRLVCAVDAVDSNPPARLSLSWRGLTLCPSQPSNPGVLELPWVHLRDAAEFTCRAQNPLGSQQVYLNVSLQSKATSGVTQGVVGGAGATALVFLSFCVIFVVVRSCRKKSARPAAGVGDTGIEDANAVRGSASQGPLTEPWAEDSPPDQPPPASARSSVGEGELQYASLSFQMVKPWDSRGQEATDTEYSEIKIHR

[5] = test system: Trypanosoma cruzi; test: Trypanosoma cruzi phosphomannomutase and mannose-1-phosphate guanylyltransferase assay; assay type: functional; design: scale not given: direction of the effect not stated beside the values; details: 10 µM
[6] = biological target: T2, Arginase-2, mitochondrial (Homo sapiens) (UniProt P78540); test: in vitro enzyme assay to detect the production of urea directly proportional to the activity of Arginase II; assay type: functional; design: scale not given: in the data most compounds retested in dose-response had high values
T2 sequence (whole entry): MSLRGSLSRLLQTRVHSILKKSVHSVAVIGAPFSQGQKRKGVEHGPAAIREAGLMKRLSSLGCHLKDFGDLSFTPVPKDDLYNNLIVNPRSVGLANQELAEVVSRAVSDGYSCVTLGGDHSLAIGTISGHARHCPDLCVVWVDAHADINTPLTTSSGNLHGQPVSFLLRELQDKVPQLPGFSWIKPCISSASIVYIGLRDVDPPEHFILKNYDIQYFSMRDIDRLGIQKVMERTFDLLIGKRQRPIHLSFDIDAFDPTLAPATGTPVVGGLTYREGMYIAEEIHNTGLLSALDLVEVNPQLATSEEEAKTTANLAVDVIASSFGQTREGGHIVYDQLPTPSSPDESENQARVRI

[7] = biological target: T3, Proteasome subunit beta (Trypanosoma cruzi) (UniProt O96673); test: Trypanosoma cruzi proteasome chymotrypsin-like activity (TcProtChymo) assay.; assay type: functional; design: scale not given: in the data most compounds retested in dose-response had high values; details: 9.37 µM
T3 sequence (whole entry): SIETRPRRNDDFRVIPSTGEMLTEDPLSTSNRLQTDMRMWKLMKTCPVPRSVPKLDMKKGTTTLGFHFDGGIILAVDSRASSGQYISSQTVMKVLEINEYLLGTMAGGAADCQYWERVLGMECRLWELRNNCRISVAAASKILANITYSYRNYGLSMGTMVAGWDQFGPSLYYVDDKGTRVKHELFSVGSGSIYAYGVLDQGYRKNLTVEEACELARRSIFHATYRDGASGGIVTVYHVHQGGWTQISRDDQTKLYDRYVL

[8] = species on record: Homo sapiens; test: To identify inhibition of the IFN signalling (Jak-Stat) pathway via expression of an eGFP reporter gene under the control of an IFN-stimulated response element (ISRE) containing MxA promoter.; assay type: functional; design: scale not given: direction of the effect not stated beside the values; details: 30 µM
[9] = biological target: T4, Tyrosyl-tRNA synthetase, putative (Trypanosoma cruzi (strain CL Brener)) (UniProt Q4DSP6); test: Trypanosoma cruzi tyrosyl tRNA synthetase (TcYRS) _High Tyrosine SOP; assay type: functional; design: scale not given: in the data most compounds retested in dose-response had high values; details: 30 µM
T4 sequence (whole entry): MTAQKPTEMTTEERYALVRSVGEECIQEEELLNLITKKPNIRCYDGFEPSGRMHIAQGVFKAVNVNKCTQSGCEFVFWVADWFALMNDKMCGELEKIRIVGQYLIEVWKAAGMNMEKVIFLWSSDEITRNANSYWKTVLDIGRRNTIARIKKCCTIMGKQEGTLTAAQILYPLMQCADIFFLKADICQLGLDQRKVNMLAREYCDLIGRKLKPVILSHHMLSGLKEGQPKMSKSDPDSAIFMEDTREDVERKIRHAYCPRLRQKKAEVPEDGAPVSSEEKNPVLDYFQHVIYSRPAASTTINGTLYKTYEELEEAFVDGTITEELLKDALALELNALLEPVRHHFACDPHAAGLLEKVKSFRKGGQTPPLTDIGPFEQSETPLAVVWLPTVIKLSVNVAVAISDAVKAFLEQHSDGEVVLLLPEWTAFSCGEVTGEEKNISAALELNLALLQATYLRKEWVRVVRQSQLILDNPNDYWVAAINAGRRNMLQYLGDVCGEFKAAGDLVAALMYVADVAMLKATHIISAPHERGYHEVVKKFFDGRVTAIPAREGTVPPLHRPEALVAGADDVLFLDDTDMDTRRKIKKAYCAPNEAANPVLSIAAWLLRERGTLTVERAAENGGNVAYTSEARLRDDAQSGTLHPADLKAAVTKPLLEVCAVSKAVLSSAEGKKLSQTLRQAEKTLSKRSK

[10] = biological target: T4, Tyrosyl-tRNA synthetase, putative (Trypanosoma cruzi (strain CL Brener)); test: Trypanosoma cruzi tyrosyl tRNA synthetase (TcYRS) SOP; assay type: functional; design: scale not given: direction of the effect not stated beside the values; details: 30 µM
[11] = biological target: Chromo domain-containing protein 1 (Saccharomyces cerevisiae (strain ATCC 204508 / S288c) (Baker's yeast)) (UniProt P32657); test: ScCHD-1 Enzyme Inhibition Assay; assay type: functional; design: scale not given: in the data most compounds retested in dose-response had high values; details: 30 µM
Chain of Chromo domain-containing protein 1 (Saccharomyces cerevisiae (strain ATCC 204508 / S288c) (Baker's yeast)) (P32657 whole entry, the tested form may be a part): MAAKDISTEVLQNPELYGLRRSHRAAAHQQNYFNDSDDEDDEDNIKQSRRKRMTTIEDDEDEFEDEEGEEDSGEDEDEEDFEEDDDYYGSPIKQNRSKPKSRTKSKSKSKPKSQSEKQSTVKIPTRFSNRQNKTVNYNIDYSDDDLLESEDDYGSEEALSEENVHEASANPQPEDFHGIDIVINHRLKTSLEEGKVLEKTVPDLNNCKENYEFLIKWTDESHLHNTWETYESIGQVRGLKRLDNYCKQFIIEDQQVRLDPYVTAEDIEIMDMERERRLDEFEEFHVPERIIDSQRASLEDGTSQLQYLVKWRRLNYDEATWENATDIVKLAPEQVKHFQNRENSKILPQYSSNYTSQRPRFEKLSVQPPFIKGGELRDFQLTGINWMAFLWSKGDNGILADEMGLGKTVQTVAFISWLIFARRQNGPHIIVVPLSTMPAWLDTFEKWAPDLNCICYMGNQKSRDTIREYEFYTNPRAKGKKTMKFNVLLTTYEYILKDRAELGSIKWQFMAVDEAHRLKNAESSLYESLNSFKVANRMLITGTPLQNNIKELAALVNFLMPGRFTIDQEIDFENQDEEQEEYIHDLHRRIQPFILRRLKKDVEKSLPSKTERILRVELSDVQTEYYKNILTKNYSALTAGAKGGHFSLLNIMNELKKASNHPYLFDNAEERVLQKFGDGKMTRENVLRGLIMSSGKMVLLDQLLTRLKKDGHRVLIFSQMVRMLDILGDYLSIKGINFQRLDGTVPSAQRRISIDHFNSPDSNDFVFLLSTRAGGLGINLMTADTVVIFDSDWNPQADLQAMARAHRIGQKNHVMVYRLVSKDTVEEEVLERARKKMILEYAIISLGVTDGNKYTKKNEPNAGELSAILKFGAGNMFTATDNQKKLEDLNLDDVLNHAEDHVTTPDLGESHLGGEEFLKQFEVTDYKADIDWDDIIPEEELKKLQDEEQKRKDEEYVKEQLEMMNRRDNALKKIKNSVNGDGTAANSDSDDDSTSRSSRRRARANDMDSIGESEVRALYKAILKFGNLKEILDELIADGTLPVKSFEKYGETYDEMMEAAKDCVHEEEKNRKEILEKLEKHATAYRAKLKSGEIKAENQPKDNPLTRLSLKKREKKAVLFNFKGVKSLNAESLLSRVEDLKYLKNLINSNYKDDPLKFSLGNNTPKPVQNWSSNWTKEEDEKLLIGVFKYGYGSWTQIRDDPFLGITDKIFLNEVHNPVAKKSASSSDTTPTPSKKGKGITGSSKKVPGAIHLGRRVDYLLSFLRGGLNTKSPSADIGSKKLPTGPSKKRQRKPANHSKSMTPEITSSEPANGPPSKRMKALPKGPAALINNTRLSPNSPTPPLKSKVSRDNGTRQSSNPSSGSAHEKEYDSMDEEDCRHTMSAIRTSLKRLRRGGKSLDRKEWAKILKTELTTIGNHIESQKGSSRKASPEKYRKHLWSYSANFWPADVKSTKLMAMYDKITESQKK

[12] = biological target: T5, Methionyl-tRNA synthetase, putative (Leishmania donovani (strain BPK282A1)) (UniProt E9BF75); test: Leishmania donovani Methionine tRNA synthetase (LdMetRS):v7. Dose response assay; assay type: functional; design: conc 80 nM, time 150 minutes
T5 sequence (whole entry): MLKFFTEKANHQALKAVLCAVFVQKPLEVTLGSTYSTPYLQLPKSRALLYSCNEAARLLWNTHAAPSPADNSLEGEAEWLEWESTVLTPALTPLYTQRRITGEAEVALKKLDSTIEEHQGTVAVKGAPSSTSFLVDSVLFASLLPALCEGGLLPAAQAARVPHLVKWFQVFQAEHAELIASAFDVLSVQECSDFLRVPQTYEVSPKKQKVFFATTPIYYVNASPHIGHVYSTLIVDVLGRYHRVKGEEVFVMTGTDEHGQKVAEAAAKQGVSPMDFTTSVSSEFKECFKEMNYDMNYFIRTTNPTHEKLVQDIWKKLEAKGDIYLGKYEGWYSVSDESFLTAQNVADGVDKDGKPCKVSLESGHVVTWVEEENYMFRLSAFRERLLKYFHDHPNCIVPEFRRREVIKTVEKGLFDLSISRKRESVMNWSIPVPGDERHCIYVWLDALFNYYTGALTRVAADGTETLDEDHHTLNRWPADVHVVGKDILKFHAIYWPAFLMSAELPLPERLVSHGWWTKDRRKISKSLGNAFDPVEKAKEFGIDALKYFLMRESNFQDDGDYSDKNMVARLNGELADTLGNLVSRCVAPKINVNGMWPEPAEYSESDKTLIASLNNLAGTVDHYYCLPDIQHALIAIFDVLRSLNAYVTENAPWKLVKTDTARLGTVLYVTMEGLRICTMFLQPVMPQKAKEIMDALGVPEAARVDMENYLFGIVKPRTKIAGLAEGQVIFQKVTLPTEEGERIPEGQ

Chain of Protein translocase subunit SecA (Escherichia coli (strain K12)) (P10408 whole entry): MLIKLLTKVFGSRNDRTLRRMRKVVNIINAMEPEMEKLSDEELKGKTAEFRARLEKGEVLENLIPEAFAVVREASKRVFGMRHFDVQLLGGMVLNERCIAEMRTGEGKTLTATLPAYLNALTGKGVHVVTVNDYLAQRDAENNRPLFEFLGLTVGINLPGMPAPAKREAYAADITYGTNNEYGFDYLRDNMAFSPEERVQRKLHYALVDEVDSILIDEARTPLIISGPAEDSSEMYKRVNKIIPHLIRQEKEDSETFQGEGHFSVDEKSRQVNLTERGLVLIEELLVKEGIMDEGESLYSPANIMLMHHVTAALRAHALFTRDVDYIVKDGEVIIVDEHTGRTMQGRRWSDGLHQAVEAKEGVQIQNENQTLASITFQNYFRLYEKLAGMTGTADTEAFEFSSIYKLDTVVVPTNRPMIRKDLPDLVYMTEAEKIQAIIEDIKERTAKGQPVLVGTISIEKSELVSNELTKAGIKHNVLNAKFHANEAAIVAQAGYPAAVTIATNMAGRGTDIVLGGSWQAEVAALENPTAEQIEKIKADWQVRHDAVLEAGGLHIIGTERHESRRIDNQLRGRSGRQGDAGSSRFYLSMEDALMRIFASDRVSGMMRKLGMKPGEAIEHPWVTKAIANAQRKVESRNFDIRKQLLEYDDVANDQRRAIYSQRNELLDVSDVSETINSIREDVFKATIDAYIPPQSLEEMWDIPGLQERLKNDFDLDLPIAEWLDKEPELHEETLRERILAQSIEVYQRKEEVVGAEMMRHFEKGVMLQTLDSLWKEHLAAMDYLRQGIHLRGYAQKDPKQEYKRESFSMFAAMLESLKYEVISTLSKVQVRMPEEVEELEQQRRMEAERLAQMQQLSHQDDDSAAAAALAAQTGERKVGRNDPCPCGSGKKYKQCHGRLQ

SMILES | Percent Effect [1] | Percent Effect [2] | Percent Effect [3] | Percent Effect [4] | Percent Effect [5] | Percent Effect ([6]; 30 µM) | Percent Effect ([6]; 33.3 µM) | Percent Effect [7] | Percent Effect [8] | Percent Effect [9] | Percent Effect [10] | Percent Effect [11] | PXC50 ([12]; MAX_EFFECT 9.660574413) | PXC50 ([12]; MAX_EFFECT 12.53263708) | PXC50 ([12]; MAX_EFFECT 4.401408451) | PXC50 ([12]; MAX_EFFECT 5.700712589) | PXC50 ([12]; MAX_EFFECT 8.551068884) | PXC50 ([12]; MAX_EFFECT 15.66901408)
COc1ccc(CN2C[C@@H](N(C)Cc3ccco3)[C@H]3OCCC[C@H]32)cc1 | -4.13% | 5.33% | 8.07% | 3.01% | -5.71% | -8.11% | 0.699% | 11% | 9.72% | 3.19% | 8.97% | -3.71% |  |  |  |  |  | 
Cn1cc(CN(Cc2ccccc2)CC(O)c2cccs2)cn1 (stereo not given) | -2.22% | 2.7% | -1.93% | 9.64% | 7.14% | 7.03% | -1.74% | 7.81% | 1.28% | -1.07% | -13.6% | -8.54% |  |  |  |  |  | 
Cc1nc(NCc2nncn2C2CC2)c2c(CC(C)C)csc2n1 |  |  | -3.8% |  |  |  |  |  |  |  |  |  | < 4 | < 4 |  |  |  | 
COc1ccc(C(=O)N2C[C@@H](C(=O)O)[C@H](c3ccccc3C)C2)c(O)c1 | -5.13% | 5.41% | -4.36% | 32% | 1.86% | 4.87% | -0.248% | 9.53% | -12.1% | 6.45% | 16.1% | -2.87% |  |  |  |  |  | 
CC1CCCN(CC(=O)N2CCC(c3ncc4c(n3)CCNC4)CC2)C1 (stereo not given) | -3.77% | 2.67% | 14.5% | -3.5% | 0.394% |  | -0.699% | 5.02% | 3.99% | -1.06% | -3.85% | 2.27% |  |  | < 4 | < 4 |  | 
Cc1nc(C2CCCN2C(=O)CNS(C)(=O)=O)no1 (stereo not given) | -2.65% | 5.33% | -7.92% | -1.69% | -0.876% | -12.4% | 0% | 10.5% | 5.88% | 7.1% | 18.5% | -12.8% |  |  |  |  |  | 
CN(Cc1ccccn1)C(=O)[C@]12COC[C@H]1CN(Cc1cnn(C)c1)C2 | -1.75% | 2.67% | 0.223% | 6.55% | 1.16% | 5.95% | -52.5% | 3.93% | -7.69% | 2.08% | 7.5% | -8.12% |  |  |  |  |  | 
Cc1ccc(CN2CCC(F)(F)C3(CCN(c4cnccn4)C3)C2)o1 (stereo not given) | -2.38% | 2.7% | 11.5% | 1.13% | 0% |  | 3.33% | -3.13% | 0.47% | 5.94% | 3.66% | -2.36% |  |  |  |  | < 4 | < 4
FC(F)(F)C1CCc2nnc(CNCc3ccsc3)n2C1 (stereo not given) | -4.02% | 16.2% | 1.38% | 30.8% | 5.18% | 5.95% | 10.2% | 10.4% | -8.39% | 5.38% | 16.1% | -13.2% |  |  |  |  |  | 
CCC(C(=O)NCc1ccncc1)N(c1ccc(OC)cc1)S(C)(=O)=O (stereo not given) | -4.48% | 2.67% | -7.64% | 14% | 4.97% | 2.7% | 3.65% | 2.27% | 6.36% | 4.92% | 8.64% | -13.6% |  |  |  |  |  | 
CC1CCN(S(=O)(=O)c2cccn(CC(=O)NC3CCCC3)c2=O)CC1 | -2.96% | 5.48% | -5.65% | -2% | -5.68% | 2.7% | 0.455% | 17.2% | 4.13% | 3.23% | 10% | -2.6% |  |  |  |  |  | 
